ChEMBL document CHEMBL3433997, “St. Jude Leishmania screening dataset” (2016)

What was measured:
Assay type in all cases: functional
[1] = target: Solute carrier family 2, facilitated glucose transporter member 1 (Homo sapiens) (UniProt P11166); assay: ST_JUDE_LEISH: Cytotoxicity at 2uM final concentration against transgenic Leishmania Mexicana promastigotes LmGLUT1 that are glucose transport deficient and complemented with the human glucose transporter GLUT1. Activity is measured by DNA content using SYBR green in vitro
Solute carrier family 2, facilitated glucose transporter member 1 (Homo sapiens), sequence (P11166 whole entry): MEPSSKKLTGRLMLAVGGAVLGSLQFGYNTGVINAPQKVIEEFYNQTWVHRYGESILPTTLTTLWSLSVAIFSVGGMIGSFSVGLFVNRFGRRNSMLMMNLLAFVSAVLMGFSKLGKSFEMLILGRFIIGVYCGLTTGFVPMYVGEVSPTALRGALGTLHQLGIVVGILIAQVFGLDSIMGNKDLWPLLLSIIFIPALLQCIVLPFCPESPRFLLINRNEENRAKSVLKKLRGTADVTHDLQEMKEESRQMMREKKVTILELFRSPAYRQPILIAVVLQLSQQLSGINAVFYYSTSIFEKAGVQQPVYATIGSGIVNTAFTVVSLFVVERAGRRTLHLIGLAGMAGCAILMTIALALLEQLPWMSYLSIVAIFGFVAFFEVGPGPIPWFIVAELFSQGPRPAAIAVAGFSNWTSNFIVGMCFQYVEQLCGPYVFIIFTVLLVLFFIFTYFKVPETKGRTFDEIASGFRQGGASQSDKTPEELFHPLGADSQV

[2] = target: Hexose transporter 1 (Plasmodium falciparum) (UniProt O97467); assay: ST_JUDE_LEISH: Cytotoxicity at 2uM final concentration against transgenic Leishmania Mexicana promastigotes LmPfHT that are glucose transport deficient and complemented with the Plasmodium falciparum hexose transporter. Activity is measured by DNA content using SYBR green in vitro
[3] = target: Glucose transporter (Leishmania mexicana) (UniProt O61059); assay: ST_JUDE_LEISH: Cytotoxicity at 2uM final concentration against transgenic Leishmania Mexicana promastigotes LmGT2 that are glucose transport deficient and complemented with the L. Mexicana glucose transporter 2. Activity is measured by DNA content using SYBR green in vitro

Structure (SMILES)	inhibition [1] [%]	inhibition [2] [%]	inhibition [3] [%]
Cc1ccc(-c2cc(C(=O)Nc3ccc(S(=O)(=O)N4CCCC(C)C4)cc3)[nH]n2)c(O)c1 (stereo unspecified)	-1.53	-1.98	-1.01
COc1cc(NC(=O)Nc2ccnc3ccccc23)cc(OC)c1	0.62	-0.6	1.16
O=C(c1cc2ccccc2o1)N1CCc2cc3nccc(N4CCN5CCC[C@H]5C4)c3cc21	3.95	4.36	6.35
Cc1cc(N[C@@H](CC(C)C)C(=O)NCCc2ccccc2)nc(NCCc2ccc(F)cc2)n1	-0.03	0.66	-1.31
N=C(N)NC(=O)Nc1cc(Br)c(Cl)c(C(F)(F)F)c1	4.79	3.32	0.66
O=C(Nc1cccc(CN2CCCN(CC3CC3)CC2)c1)c1ccc(Cl)c(Cl)c1	10.8	10.2	12.6
OCC1CCN(Cc2ccc(-c3ccc(-c4nc5cc(F)ccc5[nH]4)s3)cc2)CC1	4.75	3.26	4.89
CCC(C)(C)c1ccc(Oc2ccc(NC(=O)Nc3ccc(Cl)c(Cl)c3)cc2)cc1	1.75	1.24	1.26
COc1ccc(-c2cccc(NC(=O)c3ccc(C#N)cc3)c2)cc1CNC(C)C	8.59	6.99	8.32
CCc1cn2c3c(cc(C(=O)N[C@@H](Cc4ccccc4)[C@H](O)CNC(C)(C)c4cccc(OC)c4)cc13)N(C)S(=O)(=O)C2	1.01	1.91	0.96
Clc1ccc(CNc2nc(NCCc3c[nH]cn3)nc(NC3CCCCC3)n2)cc1	0.15	-1.21	-0.72
O=C(Nc1ccc(Cl)cc1)c1cccc2nc(C(F)(F)F)[nH]c12	9.28	9.14	5.94
